According to PubChem BioAssay (NCATS):
Inconclusive results are not listed. Calls of active or inactive are those of the source. The call rests on the fitted dose curve; in most records, active means well fitted curve in the direction sought with a large enough effect; inconclusive means small, poorly fitted or top-dose-only effect, or another doubt; inactive means no such curve, though single readings can be large; an effect the other way counts as inactive or inconclusive.

What was measured:
[1] = qHTS assay for measurement of the activity of small molecule inhibitors on Zika virus induced Caspase-3 activity in human astrocytoma cells (AID 1224859); details: SNB-19 ZIKV-induced caspase-3/7, luminescence, 6 h; series mostly up to 45.7 µM; further: potency means the concentration at half of the fitted maximal effect
Outline: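 Readout is luminescence from Caspase-Glo 3/7 added after a 6 h ZIKV infection (2 FFU/cell) of compound-pretreated (1 h) SNB-19 cells; data expressed as % inhibition versus uninfected and infected wells.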

[2] = qHTS Screen of the MIPE 4.0 Collection Against Ewings Sarcoma (RDES) (AID 1259252); details: RD-ES Ewing sarcoma viability, CellTiter-Glo, 48 h; series mostly up to 45.8 µM; further: nearly all actives have a fitted effect of over 35% in size; further: potency means the concentration at half of the fitted maximal effect
Outline: (§1)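 Cells plated in serum-containing RPMI (5% FBS) and treated with compound dilutions for 48 h. Readout luminescent viability; normalization relied on vehicle (no inhibition) and media-only columns (full inhibition).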

[3] = qHTS Screen of the MIPE 4.0 Collection Against Ewings Sarcoma (TC71) (AID 1259253); details: TC71 Ewing sarcoma viability, CellTiter-Glo, 48 h; series mostly up to 45.8 µM; further: nearly all actives have a fitted effect of over 40% in size; further: potency means the concentration at half of the fitted maximal effect
Outline: as §1

[4] = qHTS Screen of the MIPE 4.0 Collection Against Ewings Sarcoma (EW8) (AID 1259255); details: EW8 Ewing sarcoma viability, CellTiter-Glo, 48 h; series mostly up to 45.8 µM; further: nearly all actives have a fitted effect of over 35% in size; further: potency means the concentration at half of the fitted maximal effect
Outline: as §1

[5] = qHTS Screen of the MIPE 4.0 Collection Against Ewings Sarcoma (TC32) (AID 1259256); details: TC32 Ewing sarcoma viability, CellTiter-Glo, 48 h; series mostly up to 45.8 µM; further: nearly all actives have a fitted effect of over 45% in size; further: potency means the concentration at half of the fitted maximal effect
Outline: as §1

[6] = Identifying Small Molecule Inhibitors of Pancreatic Cancer Stem Cells (A2780, Spheroid) (AID 1259357); details: Potency: A2780 spheroid viability; series mostly up to 46.1 µM; further: potency means the concentration at half of the fitted maximal effect;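 further: spheroids pre-formed over 14 days in stem cell medium on hydrogel; compound exposure lasted 48 h before the ATP luminescence read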
Outline: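 Viability is scored by CellTiter-Glo luminescence 48 h after dosing, expressed as percent activity against vehicle and no-cell references. Spheroid formats rely on cells cultured 14 days in stem cell media beforehand.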

[7] = Identifying Small Molecule Inhibitors of Pancreatic Cancer Stem Cells (SN12C, Adherent) (AID 1259358); details: viability/growth inhibition; series mostly up to 46.1 µM;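 further: cell survival measured after 48 h of compound exposure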; further: potency means the concentration at half of the fitted maximal effect
Outline: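 Pre-formed 14-day tumor spheroids or adherent cells dosed and incubated 48 h, 37C, 5% CO2. Viability assessed by CellTiter-Glo.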

[8] = qHTS assay to identify small molecule inhibitors of chordoma cells - UCH-2 (AID 1259356); details: UCH-2 chordoma viability, CellTiter-Glo ATP luminescence, 48 h; series mostly up to 46.1 µM
[9] = qHTS assay to identify small molecule inhibitors of chordoma cells - UCH-1 (AID 1259355); details: UCH-1 chordoma viability, CellTiter-Glo, 48 h, combination, with auranofin plus four topoisomerase inhibitors; series mostly up to 46.1 µM; further: nearly all actives have a fitted effect of over 55% in size
Outline: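 800 cells/well, overnight attach; compounds pinned at 15 concs, then auranofin/camptothecin/doxorubicin/rubitecan/topotecan combo added; 48hr 37 C, 5% CO2; CellTiter-Glo, 30min RT, luminescence.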

[10] = Identifying Small Molecule Inhibitors of Pancreatic Cancer Stem Cells (Panc1, Spheroid) (AID 1259359); details: Panc1 spheroid cancer stem cell viability; series mostly up to 46.1 µM;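 further: potency means the concentration at half of the fitted maximal effect; compound exposure lasted 48 h before reading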
Outline: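 Endpoint: ATP-based luminescence, 48 h drug exposure. Bortezomib at 9.2 uM final as full-kill control; DMSO vehicle as negative control; activity normalized between vehicle and cell-free wells.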

Measured: Potency

COc1ccc(COc2cc3oc(=O)c4cc(C(C)O)ccc4c3cc2OC)cc1 (stereo unspecified)
active: [2] 13.2 µM | [3] 23.5 µM | [4] 20.9 µM | [5] 20.9 µM
inactive: [1] | [6] | [7]

O=C(O)[C@@H](c1ccc(OCc2ccc3ccccc3n2)cc1)C1CCCC1
active: [1] 13.2 µM
inactive: [2] | [3] | [4] | [5] | [7]

Cc1csc(NC(=O)c2sc3nc4c(c(C(F)(F)F)c3c2N)CCC4)n1
inactive: [1] | [6] | [7]
active: [2] 1.48 µM | [3] 4.18 µM | [4] 13.2 µM | [5] 6.62 µM

Cc1cc(SCc2sc(-c3ccc(C(F)(F)F)cc3)nc2C)ccc1OCC(=O)O
active: [3] 16.6 µM | [5] 5.26 µM
inactive: [1] | [2] | [6] | [7]

NC(=O)C1CCCc2c1[nH]c1ccc(Cl)cc21 (stereo unspecified)
inactive: [1] | [4]
active: [2] 6.62 µM

NC(=O)c1ccc(-c2nc(-c3ccc4c(c3)OCO4)c(-c3ccccn3)[nH]2)cc1
active: [3] 14.8 µM
inactive: [1] | [2] | [5] | [7]

O=C(c1cc(Cc2n[nH]c(=O)c3ccccc23)ccc1F)N1CCN(C(=O)C2CC2)CC1
active: [2] 8.33 µM | [3] 10.5 µM | [5] 3.72 µM
inactive: [1]

CCCc1nn(C)c2c(=O)[nH]c(-c3cc(S(=O)(=O)N4CCN(C)CC4)ccc3OCC)nc12
active: [2] 14.8 µM | [3] 13.2 µM | [5] 5.26 µM
inactive: [1] | [8] | [7]

O=c1n(CCCN2CCN(c3cccc(Cl)c3)CC2)nc2ccccn12
inactive: [1] | [2] | [3] | [5] | [9] | [8]

S=C(NCc1ccc2c(c1)OCO2)N1CCN(c2ncnc3c2oc2ccccc23)CC1
active: [2] 1.91 µM | [3] 7.62 µM | [4] 4.81 µM | [5] 12.1 µM | [6] 16.6 µM | [7] 13.2 µM | [10] 7.43 µM
inactive: [1]

CC(=O)NC(C)c1ccc(Oc2ccc(OC(C)C)cc2)cc1 (stereo unspecified)
active: [3] 8.33 µM | [4] 6.62 µM
inactive: [1] | [2] | [5] | [7]

Cc1c(CCOc2ccc(C(=O)O)cc2)c2cc(Cl)ccc2n1C(c1ccccc1)c1ccccc1
inactive: [1] | [7]
active: [2] 18.7 µM | [3] 16.6 µM | [5] 10.5 µM

Nc1cccc(S(=O)(=O)N2CCCN(S(=O)(=O)c3ccc4c(c3)OCCO4)CC2)c1
inactive: [1] | [2] | [5] | [7]
active: [3] 16.6 µM | [10] 5.26 µM

O=C(O)COCCN1CCN(C(c2ccccc2)c2ccc(Cl)cc2)CC1 (stereo unspecified)
inactive: [1] | [2] | [3] | [5] | [9] | [8]

O=C1CCCC2=C1C(c1[nH]ncc1Cl)N=C(Nc1nc3ccccc3o1)N2 (stereo unspecified)
inactive: [1] | [2] | [5] | [6] | [7]
active: [3] 10.5 µM

NC(=O)c1ccc(I)c([N+](=O)[O-])c1
inactive: [1] | [2] | [3] | [4] | [5] | [7]

Cc1cc2c(F)c(Oc3ncnn4cc(OC[C@@H](C)O)c(C)c34)ccc2[nH]1
active: [2] 2.35 µM | [3] 13.2 µM | [4] 20.9 µM | [5] 20.9 µM
inactive: [1] | [6]

O=C(C1CC1)N1CC[C@@H](Cn2c(-c3ccc(-c4ccc5occc5c4)cc3)nc3cnccc32)C1
active: [3] 16.6 µM | [4] 13.2 µM | [6] 0.469 µM
inactive: [1] | [2] | [5]

Cc1c(C)c2c(c(C)c1O)CCC(C)(COc1ccc(CC3SC(=O)NC3=O)cc1)O2 (stereo unspecified)
inactive: [1] | [3] | [5] | [9] | [8]

COCCNCCCn1c(C(=O)CF)c(-c2ccc(C)cc2)c2c(N)ncnc21
active: [3] 16.6 µM
inactive: [1] | [4] | [6]

O=C(C=Cc1ccc(/C=C/C(=O)Nc2ccc(C3=NCCN3)cc2)cc1)Nc1ccc(C2=NCCN2)cc1
inactive: [1] | [3] | [5] | [6] | [7]

CCc1cncnc1N1CCN(Cc2nc3ccc(C(F)(F)F)cc3[nH]2)CC1
inactive: [1]
active: [2] 20.9 µM | [5] 16.6 µM

CCCS(=O)(=O)Nc1ccc(F)c(C(=O)c2c[nH]c3ncc(Cl)cc23)c1F
inactive: [1] | [6]
active: [3] 18.7 µM | [5] 16.6 µM
